AC50 and outcome data for 3 molecules are collected here from PubChem BioAssay (EPA / NIEHS).

Each structure is given as a SMILES string. Several values for one entry are separate records, joined by “and”; a condition that tells them apart may be missing. Identical values can stand only once. Some compounds were tested as several samples or in several runs, with calls that do not always agree. Activity calls are given as the source filed them. The calls were made as follows: active = hit-call score of the fitted dose curve at least 0.9, where 1 is the maximum; inactive = score below 0.9.

Assay [1] in a line: ATG_E_Box_CIS: Attagene CIS-FACTORIAL HepG2 Assay for human Enhancer Box (E-box) (AID 2282936). The conditions noted are these: HepG2 E-box cis-reporter transcription, actives raise or lower the signal. An outline of the steps: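 DMSO served as negative control and baseline for bidirectional fitting. Human hepatoma HepG2 cells, transiently transfected with cis-reporter constructs, were dosed 24 h; reporter mRNA read by RT-PCR and capillary electrophoresis.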

Assay [2] in a line: ATG_M_61_CIS: Attagene CIS-FACTORIAL HepG2 Assay for M61 Transcription Factor (Internal Marker) (AID 2282937). The conditions noted are these: HepG2 Attagene CIS-FACTORIAL M61 internal marker reporter; actives raise or lower the signal. An outline of the steps: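 Endogenous transcription factor activity in HepG2 is read through transiently transfected cis-element reporter units. After 24 h dosing, RNA undergoes reverse transcription, PCR and primer extension with 6-FAM before capillary electrophoresis; DMSO-referenced bidirectional fit.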

The nature of assay [3]: ATG_EGR_CIS: Attagene CIS-FACTORIAL HepG2 Assay for human Early Growth Response 1 (EGR1) (AID 2282938). The conditions noted are these: HepG2 Attagene CIS-FACTORIAL EGR reporter mRNA; actives raise or lower the signal. An outline of the steps:
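Activity is taken as induction or loss of reporter mRNA versus DMSO, fitted bidirectionally. Transcripts from cis-regulated reporter units in transiently transfected HepG2 were measured after 24 h by RT-PCR with capillary electrophoresis.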

Assay [4] is described as follows: ATG_M_19_CIS: Attagene CIS-FACTORIAL HepG2 Assay for M19 Transcription Factor (Internal Marker) (AID 2282939). Conditions: HepG2 Attagene CIS-FACTORIAL M19 internal marker reporter; actives raise or lower the signal. An outline of the steps: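 Chemical-treated HepG2 (24 h) with MRTU constructs; reporter transcripts detected by fluorescent RT-PCR fragment analysis on capillary electrophoresis. Internal background marker, DMSO as baseline.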

Assay [5] can be described thus: ATG_ERE_CIS: Attagene CIS-FACTORIAL HepG2 Assay for Estrogen Response Element (ERE) (AID 2282940). Conditions: HepG2 ERE cis-reporter, Attagene RNA transcript; actives raise or lower the signal. Summed up: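 Human liver cells (HepG2) bearing transiently transfected, promoter-regulated reporter units were exposed 24 h. Reporter mRNA induction was detected by capillary electrophoresis of labelled RT-PCR products and fitted bidirectionally to DMSO.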

A short description of assay [6]: ATG_Ets_CIS: Attagene CIS-FACTORIAL HepG2 Assay for human Erythroblast Transformation Specific (ETS) (AID 2282941). Conditions: HepG2 ETS cis-reporter transcription, actives raise or lower the signal. An outline of the steps: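 Human HepG2 hepatoma cells were transiently transfected with promoter-driven reporter constructs and treated for 24 hours. Reporter transcripts were quantified by RT-PCR with fluorescent primer extension; bidirectional curve fitting used DMSO as reference.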

Assay [7] has as its target Hepatocyte nuclear factor 3-beta (Homo sapiens) (UniProt Q9Y261). As to the kind of experiment: ATG_FoxA2_CIS: Attagene CIS-FACTORIAL HepG2 Assay for human Forkhead box A2 (FOXA2) (AID 2282942). Conditions: HepG2 cis-reporter transcription factor activity, 24 h; actives raise or lower the signal. Summed up: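 Reporter transcript induction is measured by fluorescence after capillary electrophoresis of RT-PCR products from HepG2 cells exposed 24 h. Cis-regulated reporter units report endogenous factor activity; curves fitted both directions against DMSO.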

A short description of assay [8]: ATG_GATA_CIS: Attagene CIS-FACTORIAL HepG2 Assay for human GATA Binding Protein (AID 2282944). The conditions noted are these: HepG2 GATA cis-element reporter, Attagene multiplex mRNA; actives raise or lower the signal. Summed up:
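Transfected cis-reporter HepG2 cells were treated with chemicals for 24 hours. Total RNA was then converted to cDNA, amplified with reporter-specific primers and analysed by fluorescent capillary electrophoresis, using DMSO-treated wells as baseline.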

Assay [9] can be described thus: ATG_GLI_CIS: Attagene CIS-FACTORIAL HepG2 Assay for human Zinc Finger Protein GLI1 (AID 2282945). The conditions noted are these: HepG2, Attagene cis-factorial reporter mRNA, GLI element; actives raise or lower the signal. An outline of the steps:
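Bidirectional curve fits relative to DMSO, using reporter mRNA levels from RT-PCR plus capillary electrophoresis. Cells were HepG2 transiently carrying cis-regulated reporter constructs, harvested 24 h after dosing.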

In assay [10] the target is Bile acid receptor (Homo sapiens) (UniProt Q96RI1). Put plainly: ATG_IR1_CIS: Attagene CIS-FACTORIAL HepG2 Assay for human Nuclear Receptor Subfamily 1 Group H Member 4 (NR1H4), IR1 submotif (AID 2282946). The conditions noted are these: IR1 reporter transcription, actives raise or lower the signal. Summed up:
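Cells (human HepG2) carry transiently transfected cis-promoter reporter transcription units. Compounds are incubated 24 h, total RNA is reverse-transcribed and amplified, and labelled fragments are resolved by capillary electrophoresis. Curves use DMSO as baseline.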

The nature of assay [11]: ATG_GRE_CIS: Attagene CIS-FACTORIAL HepG2 Assay for human Glucocorticoid Response Elements (GRE) (AID 2282947). The conditions noted are these: HepG2 GRE cis-reporter, Attagene multiplex mRNA; actives raise or lower the signal. An outline of the steps:
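Assay uses human hepatoma HepG2 cells transfected with cis-promoter reporter units, exposed 24 h. mRNA from reporters detected by RT-PCR plus capillary electrophoresis; DMSO serves as negative control and baseline.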

The nature of assay [12]: ATG_ISRE_CIS: Attagene CIS-FACTORIAL HepG2 Assay for human Interferon Regulatory Factor 1 (IRF1) binding to an Interferon-Stimulated Response Element (ISRE) (AID 2282948). Conditions: HepG2 ISRE cis-reporter (Attagene), mRNA transcription readout; actives raise or lower the signal. An outline of the steps:
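Cell-based cis-reporter assay; HepG2; 24 h exposure; reporter mRNA by RT-PCR plus capillary electrophoresis fluorescence; activity in either direction scored relative to DMSO.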

Assay [13] in a line: ATG_M_32_CIS: Attagene CIS-FACTORIAL HepG2 Assay for M32 Transcription Factor (Internal Marker) (AID 2282949).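 Also: background control marker of the multiplexed CIS panel rather than a real target.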 The conditions noted are these: HepG2 Attagene cis-factorial M32 reporter, mRNA; actives raise or lower the signal. Summed up:
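Internal background marker read-out: RT-PCR/capillary electrophoresis fluorescence of reporter transcripts from transiently transfected HepG2 cells after 24 h chemical exposure. Activity fitted bidirectionally relative to DMSO negative control.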

A short description of assay [14]: ATG_M_06_CIS: Attagene CIS-FACTORIAL HepG2 Assay for M06 Transcription Factor (Internal Marker) (AID 2282950). The conditions noted are these: HepG2 Attagene CIS-FACTORIAL M06 internal marker reporter; actives raise or lower the signal. Summed up:
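Cells (HepG2, transiently carrying cis-driven reporter units) receive chemical for 24 h before RNA isolation. Reporter cDNA is PCR-amplified, FAM-labelled by primer extension, HpaI-digested and sized on a capillary analyser.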

In assay [15] the target is Hypoxia-inducible factor 1-alpha (Homo sapiens) (UniProt Q16665). Put plainly: ATG_HIF1a_CIS: Attagene CIS-FACTORIAL HepG2 Assay for human Hypoxia Inducible Factor 1 (HIF1A) (AID 2282951). The conditions noted are these: HepG2 Attagene cis-factorial HIF1a reporter transcription; actives raise or lower the signal. Summed up:
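Fluorescence intensity of capillary-separated, 6-FAM-labelled reporter amplicons gives mRNA induction in HepG2 cells carrying transfected cis-promoter reporter units; cells exposed 24 h, responses fitted up or down from DMSO.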

For assay [16], the target named is Hepatocyte nuclear factor 6 (Homo sapiens) (UniProt Q9UBC0). As to the kind of experiment: ATG_HNF6_CIS: Attagene CIS-FACTORIAL HepG2 Assay for human Hepatocyte Nuclear Factor 6 (HNF6) (AID 2282952). The conditions noted are these: HepG2 Attagene cis-factorial HNF6 reporter transcription; actives raise or lower the signal. An outline of the steps: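 Reporter mRNA induction or loss in HepG2 after 24 h exposure; transient cis-MRTU transfection; fragments quantified by capillary electrophoresis; bidirectional analysis, DMSO as negative control.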
Sequence of Hepatocyte nuclear factor 6 (Homo sapiens) (Q9UBC0 whole entry, looked up, the tested form may be a part): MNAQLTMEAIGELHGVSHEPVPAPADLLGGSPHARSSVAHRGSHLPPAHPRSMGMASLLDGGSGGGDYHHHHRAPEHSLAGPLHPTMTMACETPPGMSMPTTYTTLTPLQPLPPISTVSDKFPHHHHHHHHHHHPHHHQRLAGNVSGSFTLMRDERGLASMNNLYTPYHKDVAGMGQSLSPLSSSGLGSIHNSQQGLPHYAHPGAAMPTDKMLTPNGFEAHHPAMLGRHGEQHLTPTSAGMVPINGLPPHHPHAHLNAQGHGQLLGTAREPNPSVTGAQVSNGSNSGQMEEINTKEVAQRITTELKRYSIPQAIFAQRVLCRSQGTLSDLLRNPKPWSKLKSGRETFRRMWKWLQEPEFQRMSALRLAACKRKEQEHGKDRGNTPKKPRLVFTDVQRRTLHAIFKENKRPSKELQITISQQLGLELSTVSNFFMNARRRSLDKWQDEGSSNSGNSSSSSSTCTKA

The target in assay [17] is Heat shock factor protein 1 (Homo sapiens) (UniProt Q00613). As to the kind of experiment: ATG_HSE_CIS: Attagene CIS-FACTORIAL HepG2 Assay for human Heat Shock Transcription Factor 1 (HSE) (AID 2282953). Conditions: HepG2 HSE cis-reporter, Attagene RNA transcription; actives raise or lower the signal. An outline of the steps:
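Liver-derived HepG2 cells carry transiently introduced multiple reporter units governed by cis promoters. Reporter RNA measured 24 h post-dose through reverse transcription, PCR amplification, fluorescent labelling and capillary electrophoresis, normalised to DMSO.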

The nature of assay [18]: ATG_MRE_CIS: Attagene CIS-FACTORIAL HepG2 Assay for human Metal Responsive Element (MRE) (AID 2282954). Conditions: HepG2 MRE cis-reporter transcription, Attagene multiplex; actives raise or lower the signal. Summed up: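 After a 24 h chemical exposure, transiently transfected HepG2 cells yield RNA whose reporter sequences are amplified, FAM-labelled and sized by capillary electrophoresis. Curves are fitted bidirectionally relative to DMSO.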

Assay [19] is described as follows: ATG_PBREM_CIS: Attagene CIS-FACTORIAL HepG2 Assay for human Phenobarbital-responsive Enhancer Module (PBREM) (AID 2282955). Conditions: HepG2 PBREM cis-reporter, Attagene multiplexed transcription; actives raise or lower the signal. Summed up: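 Cells were transfected with cis-element reporter units and treated for 24 h, after which RNA was extracted and reporter transcripts measured by RT-PCR and capillary electrophoresis.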

Assay [20] in a line: ATG_FoxO_CIS: Attagene CIS-FACTORIAL HepG2 Assay for human Forkhead box O (FoxO) (AID 2282943). The conditions noted are these: HepG2 Attagene cis-reporter, FoxO element, mRNA; actives raise or lower the signal. Summed up:
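HepG2, transient MRTU transfection (cis element, endogenous TFs). Dose 24 h. TriZol RNA → oligo(dT) RT → PCR → 6-FAM primer extension → HpaI cut → CE. Gain/loss vs DMSO.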

Sequence of Heat shock factor protein 1 (Homo sapiens) (Q00613 whole entry, looked up): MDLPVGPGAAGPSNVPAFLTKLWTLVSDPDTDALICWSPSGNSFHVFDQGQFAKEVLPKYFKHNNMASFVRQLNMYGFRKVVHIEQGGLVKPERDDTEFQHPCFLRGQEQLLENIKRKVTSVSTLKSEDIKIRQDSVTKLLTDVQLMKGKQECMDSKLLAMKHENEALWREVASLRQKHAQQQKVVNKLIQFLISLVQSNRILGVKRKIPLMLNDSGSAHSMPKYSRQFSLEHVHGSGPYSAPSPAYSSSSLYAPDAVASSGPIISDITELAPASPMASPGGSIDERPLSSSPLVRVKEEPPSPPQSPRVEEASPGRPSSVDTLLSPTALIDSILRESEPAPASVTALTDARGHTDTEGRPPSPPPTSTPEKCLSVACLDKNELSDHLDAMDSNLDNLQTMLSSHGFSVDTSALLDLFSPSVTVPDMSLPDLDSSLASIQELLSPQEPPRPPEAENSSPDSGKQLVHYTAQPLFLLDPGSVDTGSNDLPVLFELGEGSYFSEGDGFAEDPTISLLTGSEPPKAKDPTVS
Sequence of Hepatocyte nuclear factor 3-beta (Homo sapiens) (Q9Y261 whole entry, looked up): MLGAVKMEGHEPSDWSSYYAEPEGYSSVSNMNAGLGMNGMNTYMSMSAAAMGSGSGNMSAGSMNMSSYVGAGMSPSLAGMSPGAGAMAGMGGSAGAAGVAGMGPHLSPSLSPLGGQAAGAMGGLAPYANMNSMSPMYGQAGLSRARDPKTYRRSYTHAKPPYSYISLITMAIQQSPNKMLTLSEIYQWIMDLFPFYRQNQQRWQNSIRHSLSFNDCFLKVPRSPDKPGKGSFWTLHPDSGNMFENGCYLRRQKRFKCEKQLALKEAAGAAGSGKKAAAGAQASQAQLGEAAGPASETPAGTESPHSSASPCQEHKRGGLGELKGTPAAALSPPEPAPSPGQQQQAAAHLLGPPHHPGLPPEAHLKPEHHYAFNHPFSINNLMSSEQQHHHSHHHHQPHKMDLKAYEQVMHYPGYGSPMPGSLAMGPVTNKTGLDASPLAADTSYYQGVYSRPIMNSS
Sequence of Hypoxia-inducible factor 1-alpha (Homo sapiens) (Q16665 whole entry, looked up): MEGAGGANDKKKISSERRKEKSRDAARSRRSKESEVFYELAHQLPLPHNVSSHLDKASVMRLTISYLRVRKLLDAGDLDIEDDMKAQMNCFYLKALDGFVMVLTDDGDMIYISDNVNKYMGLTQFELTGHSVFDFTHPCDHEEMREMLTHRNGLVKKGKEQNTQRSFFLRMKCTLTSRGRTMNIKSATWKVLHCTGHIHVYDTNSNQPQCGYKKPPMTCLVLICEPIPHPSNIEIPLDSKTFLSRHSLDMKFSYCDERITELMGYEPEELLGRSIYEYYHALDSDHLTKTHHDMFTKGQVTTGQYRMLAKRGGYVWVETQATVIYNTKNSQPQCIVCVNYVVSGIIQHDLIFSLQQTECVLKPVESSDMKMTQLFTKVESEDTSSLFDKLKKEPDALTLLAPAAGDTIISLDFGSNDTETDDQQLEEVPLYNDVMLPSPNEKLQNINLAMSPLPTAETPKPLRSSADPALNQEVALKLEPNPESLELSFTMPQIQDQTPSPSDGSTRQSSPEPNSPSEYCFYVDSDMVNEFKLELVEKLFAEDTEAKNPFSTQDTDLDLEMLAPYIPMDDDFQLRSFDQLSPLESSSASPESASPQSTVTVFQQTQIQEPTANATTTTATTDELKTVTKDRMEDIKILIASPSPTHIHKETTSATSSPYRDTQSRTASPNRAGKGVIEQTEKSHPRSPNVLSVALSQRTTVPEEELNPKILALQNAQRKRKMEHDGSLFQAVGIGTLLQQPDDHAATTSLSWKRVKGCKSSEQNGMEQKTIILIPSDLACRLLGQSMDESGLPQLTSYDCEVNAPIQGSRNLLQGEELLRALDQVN
Sequence of Bile acid receptor (Homo sapiens) (Q96RI1 whole entry, looked up, the tested form may be a part): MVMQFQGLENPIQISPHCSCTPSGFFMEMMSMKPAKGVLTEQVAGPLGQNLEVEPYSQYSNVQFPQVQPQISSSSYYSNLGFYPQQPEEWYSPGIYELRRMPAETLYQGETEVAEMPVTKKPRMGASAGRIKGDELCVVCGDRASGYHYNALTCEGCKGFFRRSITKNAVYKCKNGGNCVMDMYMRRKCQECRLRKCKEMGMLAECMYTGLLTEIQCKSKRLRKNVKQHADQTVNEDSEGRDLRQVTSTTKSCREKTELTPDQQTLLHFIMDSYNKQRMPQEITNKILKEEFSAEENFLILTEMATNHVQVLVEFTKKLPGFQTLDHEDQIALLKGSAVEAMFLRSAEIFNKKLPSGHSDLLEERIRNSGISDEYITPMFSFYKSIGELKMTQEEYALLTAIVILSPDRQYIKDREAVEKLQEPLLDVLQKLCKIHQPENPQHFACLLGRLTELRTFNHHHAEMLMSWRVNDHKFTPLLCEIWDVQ

The term AC50 denotes the concentration at which the activity in the assay is half-maximal. In the case of `CN(C)c1ccc(C(=C2C=CC(=[N+](C)C)C=C2)c2ccc(N(C)C)cc2)cc1`, the AC50 was 2.88 µM (active) in [1]; 2.23 µM (active) in assay [3]; 1.01 µM (active) in [5]; 2.87 µM (active) in assay [10]; 2.28 µM (active) in [12]; 2.03 µM (active) in assay [13]. Further, the AC50 in assay [17] was 6.63 µM (active); in assay [18], 4.28 µM (active); in assay [19], 5.8 µM (active). For the same molecule, the call in assay [2], in assay [4], in assay [6], in [7], in [8] and in assay [9] was inactive. For the same molecule, the molecule was classed as inactive in [11], in assay [14], in assay [15] and in assay [16].
For `O=c1[nH]sc2ccccc12`, the outcome in [1], in [2], in assay [3], in assay [4], in [5] and in [6] was inactive. The molecule was classed as inactive in assay [7], in [20], in assay [8], in assay [9], in assay [10] and in [11]. The outcome in [13], in [14], in [16], in assay [18] and in assay [19] was inactive. Moreover, the AC50 in assay [12] was 33.4 µM (active); in [15], 8.86 µM (active); in [17] it was 52.8 µM (active).
Consider `CCCCCCCC[Si](OCC)(OCC)OCC`, for which the AC50 in [1] was 48.4 µM (active); in assay [6] it was 100 µM (active) and 75.6 µM (active); in assay [9], 162 µM (active); in assay [11], 127 µM (active); in assay [12], 41.8 µM (active); in assay [15], 57.3 µM (active) and 26.4 µM (active). Also, the result in [1], in assay [2], in assay [3], in [6], in [7] and in assay [20] was inactive. In addition, the result in assay [8], in [9], in [11], in assay [12], in assay [13] and in assay [14] was inactive. For the same molecule, the result in [15], in [16], in assay [17] and in assay [18] was inactive.
